For one test, the system named is IYD (gene 389434). Description: CCTE_GLTED_hIYD: CCTE's human Iodotyrosine Deiodinase (xIYD) Inhibition Assay, Great Lakes Toxicology and Ecology Division (GLTED) Lab (AID 2284317).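 Further: cell-free human IYD enzyme made in baculovirus insect cells; iodide freed from monoiodotyrosine measured by cerium arsenite color change at 420 nm.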 In a few lines: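 Iodide liberated from monoiodotyrosine by baculovirus-expressed human IYD over 3 h was determined colorimetrically (Sandell-Kolthoff, 420 nm) after Dowex separation; inhibition is loss of signal versus DMSO.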

Test [1] can be described thus: IUF_NPC4_neurite_area_120hr: Leibniz Research Institute for Environmental Medicine (IUF) 120-hour Neuronal Morphology Assay for Neurite Area (NPC4) (AID 2284305). In a few lines: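 Neurite area (pixels, nuclei excluded) of TUBB3-positive neurons from hNPC spheres differentiating 5 days under continuous exposure at 37 C, 5% CO2. High-content imaging; loss of signal versus DMSO control across 7 concentrations.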

Test [2] is described as follows: IUF_NPC2-5_cytotoxicity_72hr: Cytotoxicity Assessment at 72 hours in the Leibniz Research Institute for Environmental Medicine (IUF) Neural Progenitor Cell Migration and Differentiation Assay for Cytotoxicity (NPC2-5) (AID 2284306).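 Further: LDH release into supernatant measured by resorufin fluorescence marking membrane damage.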 In a few lines: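 Membrane-integrity cytotoxicity at 72 h, read as LDH-driven resorufin fluorescence in supernatant. hNPC spheres from fetal cortex differentiate on coated plates in N2 medium, 37C, 5% CO2; seven serial compound concentrations plus solvent control (DMSO ≤0.1%).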

The nature of test [3]: IUF_NPC2-5_cytotoxicity_120hr: Cytotoxicity Assessment at 120 hours in the Leibniz Research Institute for Environmental Medicine (IUF) Neural Progenitor Cell Migration and Differentiation Assay (NPC2-5) (AID 2284307).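 On AC50: LDH released into supernatant as membrane damage marker via resorufin fluorescence.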 The gist of the method: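 Membrane-integrity loss is quantified by LDH in supernatant after five days of exposure of migrating, differentiating human fetal NPC spheres; seven serially diluted concentrations are tested with DMSO kept at or below 0.1%.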

Test [4] is described as follows: IUF_NPC2-5_cell_number_120hr: Cell Number Assessment at 120 hours in the Leibniz Research Institute for Environmental Medicine (IUF) Neural Progenitor Cell Migration and Differentiation Assay (NPC2-5) (AID 2284308; active means hit-call score of the fitted dose curve at least 0.9, where 1 is the maximum; inactive means score below 0.9;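 further: count of Hoechst-stained nuclei in migration zone around plated human neural progenitor spheres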). The gist of the method:
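Seven-point serial dilutions plus solvent control were applied to plated 0.3 mm hNPC spheres at differentiation start, with medium half-replaced at day 3. Nuclei positive for Hoechst in the migration zone were enumerated at 120 h.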

Test [5] can be described thus: IUF_NPC2-5_viability_120hr: Viability Assessment at 120 hours in the Leibniz Research Institute for Environmental Medicine (IUF) Neural Progenitor Cell Migration and Differentiation Assay (NPC2-5) (AID 2284312; active means hit-call score of the fitted dose curve at least 0.9, where 1 is the maximum; inactive means score below 0.9). In a few lines: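 Alamar blue resorufin fluorescence read after 5 days of differentiation, with compound present from day 0 and replenished at day 3. Primary hNPC spheres on laminin-coated plates, 37C; seven concentrations plus solvent control, fitted against DMSO.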

The nature of test [6]: CCTE_Mundy_HCI_iCellGluta_NOG_NeuriteLength: CCTE's Neurite Outgrowth Assay in iCellGluta cells for Neurite Length, Mundy Lab (AID 2284318). The gist of the method:
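Automated high-content imaging of betaIII-tubulin (Alexa Fluor-488) and Hoechst-stained cells gave neurite length, normalized to the DMSO baseline.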

The nature of test [7]: VALA_TUBHUV_Agonist_CellCount: Viability Assessment in the VALA Sciences human Umbilical Vein Endothelial Tubule Formation (TUBHUV) Agonism Assay (AID 2284309). The gist of the method:
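Viability endpoint by fluorescent imaging of fixed nuclear/CD31-stained HUVEC–HDF co-cultures. Readout is cell count, fitted upward against 0.1% DMSO. Compound exposure was 72 h in 10 ng/ml VEGF, after 3-day co-culture priming.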

A short description of test [8]: VALA_TUBHUV_Antagonist_CellCount: Viability Assessment in the VALA Sciences human Umbilical Vein Endothelial Tubule Formation (TUBHUV) Antagonism Assay (AID 2284310). In a few lines:
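Read-out is imaged cell count after nuclear and CD31 staining, fitted against 0.1% DMSO vehicle. Compounds were added for 3 days, in 10 ng/ml VEGF assay medium, to HUVEC–HDF co-cultures pre-grown 3 days.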

Test [9] can be described thus: VALA_MIGHUV2_CellCount: Viability Assessment in the VALA Sciences human Umbilical Vein Endothelial Cell Migration (MIGHUV) Assay, Area of Scratch Wound after Recovery (AID 2284314). In a few lines:
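Viability read-out: Hoechst-stained nuclei counted by fluorescence imaging after a 24 h recovery period in fixed, scratched HUVEC plates. Compound was dosed within 30 min of scratching at six concentrations (triplicate); DMSO at 0.1 % served as baseline.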

A short description of test [10]: VALA_TUBHUV_Antagonist_TubuleLength: VALA Sciences human Umbilical Vein Endothelial Tubule Formation (TUBHUV) Antagonism Assay (AID 2284325). The gist of the method:
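Tubule length was imaged via CD31 immunofluorescence after a further 3-day compound exposure in 10 ng/ml VEGF, following 3-day pre-culture of HUVEC with HDF at 1:3. Vehicle 0.1% DMSO; suramin (100 uM) inhibition control.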

Test [11] in a line: CCTE_Deisenroth_5AR_NBTE_donor: CCTE's 5alpha-reductase NanoBRET Target Engagement Assay […], Deisenroth Lab (AID 2284319; active means hit-call score of the fitted dose curve at least 0.9, where 1 is the maximum; inactive means score below 0.9). As to conditions: actives raise or lower the signal. In a few lines:
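SRD5A2-NanoLuc, HEK293T, 20 h expression. Chemical 10 nM - 29.9 uM, 8 conc, duplicate; 3 h preincubation + 2 h testosterone tracer. Nano-Glo substrate plus extracellular NanoLuc inhibitor; donor lum 460 nm. DMSO baseline, bidirectional fit.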
A general note: In BRET a luciferase serves as donor, and the signal depends on an acceptor being close.

A short description of test [12]: CCTE_Deisenroth_5AR_NBTE_acceptor: CCTE's 5alpha-reductase NanoBRET Target Engagement Assay - Autofluorescence Screen, Deisenroth Lab (AID 2284321; active means hit-call score of the fitted dose curve at least 0.9, where 1 is the maximum; inactive means score below 0.9;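 further: compound fluorescence in the acceptor channel under 460 nm excitation flags autofluorescence artifacts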). As to conditions: actives raise or lower the signal. The gist of the method: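 Using three independent plate-reader runs, nominal 100 uM chemicals were checked for intrinsic fluorescence (ex 460 nm). DMSO defined the baseline for bidirectional fitting.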

The next test relates to SRD5A2 (gene 6716). The experiment in a line: CCTE_Deisenroth_5AR_NBTE_ratio: CCTE's 5alpha-reductase NanoBRET Target Engagement Assay - Ratio, Deisenroth Lab (AID 2284322; active means hit-call score of the fitted dose curve at least 0.9, where 1 is the maximum; inactive means score below 0.9). As to conditions: actives raise or lower the signal. In a few lines:
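SRD5A2-NanoLuc HEK293T; cmpd 10 nM-29.9 uM, 3 h preinc + testosterone tracer 2 h; NanoBRET ratio 650/460; bidirectional fit vs DMSO.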

A short description of test [13]: VALA_MIGHUV2_WoundArea: VALA Sciences human Umbilical Vein Endothelial Cell Migration (MIGHUV) Assay, Area of Scratch Wound after Recovery (AID 2284316). In a few lines: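 Wound-area endpoint read by fluorescence imaging of Hoechst-stained nuclei after a 24 h recovery period following scratch of HUVEC monolayers (9000 cells/well). Chemicals dosed within 30 min post-scratch, triplicate 6-point series, 0.1% DMSO vehicle; Cytochalasin D positive control.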

A short description of test [14]: VALA_MIGHUV1_ScratchOnly_CellCount: Viability Assessment in the VALA Sciences human Umbilical Vein Endothelial Cell Migration (MIGHUV) Assay, Scratch Wound Inhibited Recovery (AID 2284327). In a few lines: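 Hoechst-stained nuclei in the scratch wound were counted by high-content imaging after a 24 h recovery period. Scratched HUVEC monolayers received 6-point concentration series, triplicate, in 0.1% DMSO, fit against DMSO.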

A short description of test [15]: VALA_TUBIPS_Antagonist_CellCount: Viability Assessment in the VALA Sciences human iPS-derived Endothelial Tubule Formation (TUBIPS) Antagonism Assay (AID 2284335).
Test [16] is described as follows: VALA_TUBIPS_Antagonist_TubuleLength: VALA Sciences human iPS-derived Endothelial Tubule Formation (TUBIPS) Antagonist Assay (AID 2284313). In a few lines: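 Tubule length was quantified by high-content imaging of CD31- and nuclear-stained cells, with 0.1% DMSO as neutral and 100 uM suramin as inhibition control. Compounds were applied for 3 days, in 10 ng/ml VEGF, to cultures pre-grown 3 days.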

Results filed as inconclusive are left out. Calls of active or inactive are those of the source. How the source made its calls, unless noted: active means hit-call score of the fitted dose curve at least 0.9, where 1 is the maximum; inconclusive means response in the unintended direction; inactive means score below 0.9.

For `CC(C)[C@H](C(=O)O[C@H](C#N)c1cccc(Oc2ccccc2)c1)c1ccc(Cl)cc1`, in the test with IYD (gene 389434), the outcome was inactive.

Regarding `CCOP(=O)(OCC)Oc1cc(C)nc(C(C)C)n1`, the result (in test [1]; in test [2]; in test [3]; in [4]; in test [5]; with IYD (gene 389434)) was inactive. In test [6], the compound was called inactive.

Take `CC(=NC#N)N(C)Cc1ccc(Cl)nc1`: the result in test [1], in [2], in [3], in test [4] and in [5] was inactive.

For the compound `CCOC(=O)CC(SP(=O)(OC)OC)C(=O)OCC` (stereo unspecified), the compound was classed as inactive in [1], in test [2], in [3], in [4] and in test [5].

Usually AC50 stands for the midpoint of the concentration-response curve, whichever way the signal moves. As for `CON=C(C(=O)OC)c1ccccc1CON=C(C)c1cccc(C(F)(F)F)c1`, the half-maximal activity concentration (AC50) in test [1] was 0.127 µM (active); in test [6], 13.3 µM (active). The outcome in test [2], in [3], in [4] and in test [5] was inactive.

For the compound `O=[N+]([O-])c1cc(C(F)(F)F)c(Cl)c([N+](=O)[O-])c1Nc1ncc(C(F)(F)F)cc1Cl`, the AC50 in test [1] was 1.13 µM (active); in test [2], 3.71 µM (active); in test [3] it was 1.08 µM (active); in [4] it was 1.1 µM (active); in test [5], 1.4 µM (active); in test [6] it was 0.714 µM (active). For the same compound, the compound was classed as inactive in [7], in test [8], in [9] and in [10].

`COP(=O)(OC)OC(Br)C(Cl)(Cl)Br` (stereo unspecified): the AC50 was 27 µM (active) in test [1], 70.1 µM (active) in test [3], 25.7 µM (active) in [4] and 13.5 µM (active) in test [6]. Moreover, the outcome (in test [2]; in test [5]; in [11]; in test [12]; in the test on SRD5A2 (gene 6716)) was inactive.

`CN(C)[C@@H]1C(=O)C(C(N)=O)=C(O)[C@@]2(O)C(=O)C3=C(O)c4c(O)cccc4[C@@](C)(O)[C@H]3[C@H](O)[C@@H]12`: the compound was classed as inactive (in [2]; in [7]; in test [5]; in [11]; in [12]; in the test with SRD5A2 (gene 6716)). Moreover, the compound was classed as inactive in test [14] and in [15]. The AC50 in test [3] is 25.8 µM (active); in test [4], 72.5 µM (active); in test [13], 50 µM (active); in test [6] it was 24.6 µM (active).

As to `CC1=NNC(=O)N(/N=C/c2cccnc2)C1`, the compound was classed as inactive in [1], in test [2], in test [3], in [4], in test [7] and in test [5]. For the same compound, the compound was classed as inactive in test [16], in test [13], in test [6] and in test [15].

Consider `CCCOCC(=Nc1ccc(Cl)cc1C(F)(F)F)n1ccnc1`, for which, in the test with IYD (gene 389434), the compound was called inactive.

Turning to `CCOP(=S)(OCC)SCCSCC`, the outcome in [1], in test [2], in test [3], in test [4] and in test [5] was inactive.

Regarding `CCOP(=O)(NC(C)C)Oc1ccc(SC)c(C)c1` (stereo unspecified), the outcome in test [1], in [2], in test [3], in [4], in test [5] and in [6] was inactive.

On to `C[N+]1(C)CCCCC1`, for which the call in test [1], in test [2], in test [4] and in test [5] was inactive. The AC50 in test [3] is 0.0969 µM (active).

For `CCC(CC)Nc1c([N+](=O)[O-])cc(C)c(C)c1[N+](=O)[O-]`, the compound was classed as inactive (in test [11]; in [12]; in the test on SRD5A2 (gene 6716)).

Take `CCOP(=S)(OCC)OC(Cl)C(Cl)(Cl)Cl` (stereo unspecified): the outcome in [1], in test [2], in test [3], in [4], in test [5] and in test [6] was inactive.

Source of the values: PubChem BioAssay (EPA / NIEHS).
